Many of the other results were omitted from the sample, so hits are more common in it than they were.
Marburg entry inh: qHTS for inhibitors of binding or entry into cells for Marburg Virus; Potency, µM (titrated, usually from 37.8 µM), for the others: top-dose activity change, negative = inhibition, actives largely listed as inhibitors; actives 1.8% (n = 300,000); Marburg virus pseudotyped entry inhibition, cell reporter; calls by dose curve; tested in HEK293 cells; note: potency is the fitted concentration of half-maximal effect; % is set by controls: 0 for no effect and ±100 for the full control effect
Shiga inhibitor: A qHTS for Small Molecule Inhibitors of Shiga Toxin. Vero cells, Shiga toxin protein synthesis inhibition reporter. actives 9.2% (n = 290,000). AID 2315, 2010. inhibition, % at 38.7 µM; in the data active = inhibition mostly above about 28%, no sharp cut-off; inactive = mostly below about 43%; note: 0% is about no effect
CHX counter: Cycloheximide Counterscreen for Small Molecule Inhibitors of Shiga Toxin. cell reporter, cycloheximide protein synthesis inhibition counterscreen. max response, %. actives 12% (n = 300,000); in the data active = max response mostly above about 13%, no sharp cut-off; inactive = mostly below about 14%; note: read at 38.3 µM for the half of the compounds with a filed dose; 0% is about no effect
LASV entry inh: qHTS for Inhibitors of binding or entry into cells for Lassa Virus | AID 540256, 2011 | actives 1.2% (n = 300,000) | Potency, µM (series often up to 37.9 µM), for inactives: at the top dose activity change, negative = inhibition, usual class: inhibitors | Lassa virus pseudotype entry inhibition, cell reporter; calls by dose curve; tested in HEK293 cells; note: potency is the fitted concentration of half-maximal effect; % is set by controls: 0 for no effect and ±100 for the full control effect; nearly all actives have a fitted effect of over 50% in size
AMA1 RON2 block: qHTS for Inhibitors of AMA1-RON; Towards Development of Antimalarial Drug Lead: Primary Screen; Plasmodium falciparum AMA1 (3D7) - RON2 peptide interaction; AlphaScreen AMA1-biotinylated RON2 peptide binding; Potency, µM (highest dose often 58.2 µM), inactives show at the top dose activity change, negative = inhibition, actives largely listed as inhibitors; actives 0.2% (n = 360,000); AID 720542, 2013; active = well fitted inhibition curve with a large enough effect; inconclusive = small, poorly fitted or top-dose-only effect; inactive = no such curve, though single readings can be large or run the other way;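 note: potency is the fitted concentration of half-maximal effect; 0% = vehicle wells and -100% = peptide control; nearly all actives have a fitted effect of over 45% in size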
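AMA1 (3D7) with his tag at 25 nM final met compounds first, then biotinylated RON2 peptide at 25 nM; detection used donor plus acceptor beads, 10 µg/mL apiece, read by AlphaScreen after 30 min at room temperature.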
Numbers without * were called inactive; ? = inconclusive; . = no result shown; [ ] = remark or other dose.

SMILES	Marburg entry inh	Shiga inhibitor	CHX counter	LASV entry inh	AMA1 RON2 block
CC(C)CN1Cc2ccccc2Oc2cc(Br)ccc2S1(=O)=O	.	.	.	.	-4.5%
O=C(N/N=C/c1cc([N+](=O)[O-])ccc1O)c1ccc2c(c1)OCCO2	?	16.5	17.6*	?	17.5%
O=[N+]([O-])c1ccc(Sc2cccc3cccnc23)c([N+](=O)[O-])c1	.	12.6	19.1*	.	-2.1%
CNC(=O)CN1C(=O)COc2ccc(S(=O)(=O)N3CCC(C)CC3)cc21	-1.4%[46.1 µM]	.	.	20.8%[46.1 µM]	.
Cc1ccccc1OCC(=O)Nc1nc2ccccc2[nH]1	?	107.7*	31.6*	27.6%	-1.1%
CN1CCN(C(=S)c2ccc(-c3cc(Cl)ccc3Cl)o2)CC1	.	8.6	8.5	.	?
O=c1[nH]c(=O)n(-c2ccccc2)c(O)c1/C=C1/C(c2ccccc2)=Nc2ccccc21	-14.9%	30.2*	47.6*	-13.7%	-11.1%[2.32 µM]
Cc1ccccc1-c1nc2ccccc2[nH]1	?	95.4*	45.6*	-3.7%	-1.6%
CNCC[C@H](Oc1ccccc1OC)c1ccccc1	18.3µM*	.	.	.	.
CCOc1ccccc1CN1CCc2nc(Nc3ccc4c(c3)OCCO4)ncc2C1	.	.	.	-13.3%[46.1 µM]	.
Cc1ccccc1NC(=O)NCCc1ccc(Cl)cc1	.	21.6	6.9	.	-6.9%
O=C(NNC(=O)c1ccccc1C(=O)O)c1ccc(O)cc1	1.2%	96.3	23.5*	11.7%[46.1 µM]	25.1%
Cc1cc(N2CCCCCC2)nc2ccccc12	-4.2%	11.6	18.7	-8.5%	?
COc1ccccc1C(=O)Nc1ccc(C(=O)N2CCCCC2)cc1	-0.9%	-1.3	13.1*	-6.6%	1.9%
Cc1ccccc1NC(=O)NCCCCc1ccccc1	.	38.6*	2.7	.	-2.1%
CCOc1ccc(-c2nnc(-c3cccs3)o2)cc1OCC	6.2%	58.2*	23.6*	-10.2%	10.7%
C/C(=N/Nc1ccc(C(=O)O)cc1)c1ccc(O)c(O)c1O	4.8%	83.7*	51.5*	20.1%	-20.1%
O=C(CNC(=O)c1ccc(F)cc1)Nc1ccccc1C(F)(F)F	.	13.2	3.2	.	5.4%
O=C1[C@H]2[C@H]3[C@H](O)[C@H](O)C/C(=N\OCc4ccccc4)[C@H]3CC[C@H]2C(=O)N1C[C@@H]1CCCO1	-6.8%[14.2 µM]	.	.	.	.
CCCCC[C@@H](C)N1C[C@H](COCc2ccccc2)Oc2cc(N3CCC[C@H]3CO)ccc2S1(=O)=O	.	.	.	.	-13.5%
Cc1cccc(N2CCN(C(=O)C3CCN(S(=O)(=O)c4cn(C)cn4)CC3)CC2)c1C	.	.	.	-9.4%[46.1 µM]	.
CN(CC(=O)NCc1ccc(F)cc1)S(=O)(=O)c1ccc(Br)s1	-0.2%[46.1 µM]	26.8	22.5	-14.1%	-15.8%
CCCCc1nc2cc(C(=O)N3CCCC(COC)C3)ccc2o1 (stereo not given)	26.3%	73.4*	62.6*	-14.8%	18.1%
O=C(c1ccc(O)cc1)c1ccc(C(=O)c2ccc(O)cc2)cc1	?	2.8	6.8	?	-11.8%
Cc1onc(-c2ccccc2)c1C(=O)Nc1nc2c(s1)CCCC2	-18.7%	50.4	31.9*	16.3%	0.2%
SMILES	Marburg entry inh	Shiga inhibitor	CHX counter	LASV entry inh	AMA1 RON2 block
COc1cccc(OCCNc2cc(N3CCOCC3)ccc2[N+](=O)[O-])c1	10.0%	21.9	44.0*	22.7%	-21.2%
CN(Cc1ccccc1)C(=O)C1CCN(S(=O)(=O)c2ccc3nc4c(c(C(=O)O)c3c2)CCCC4)CC1	-12.6%[46.1 µM]	-1.0	-6.3	.	37.1%
CCCc1cc(NCc2ccccn2)n2nc(C)c(-c3ccccc3)c2n1	?	1.6	-0.9	?	96.5%
CCc1nc(C)cc2c1sc1ccccc12	11.8%[46.1 µM]	38.0	19.2*	17.3%	31.0%
CC(C)CN(C)Cc1c(C(=O)N2CCc3ccccc3C2)nc2ccc(Cl)cn12	11.2µM*	-8.8	0.8	-5.3%	-22.0%
CCN(CC)c1ncnc2c1ncn2[C@H]1CN(Cc2cc(OC)c(OC)c(OC)c2)C[C@@H](CO)O1	.	.	.	.	-5.3%
Cc1nn(CC(O)c2ccccc2)c(C)c1Br (stereo not given)	2.7%	-10.8	13.1	13.8%	-2.6%
COc1ccc(C)cc1NS(=O)(=O)c1cc(C)ccc1C	-0.7%	2.5	9.6	4.3%	-5.9%
COC(=O)c1ccc(N2CCN(c3ccccc3)CC2)nc1	.	45.1*	24.9*	.	8.4%
CC(Cc1ccccc1)[n+]1cc(/N=C(\[O-])Nc2ccccc2)on1 (stereo not given)	22.4%	28.0	17.4*	22.9%	-18.7%
O=C(Cc1ccccc1)NCCCNC(=O)Cc1ccccc1	21.1%	.	.	11.5%[46.1 µM]	11.4%
Cc1cc(C)cc(OCC(=O)Nc2ccc(-c3nc4ccccc4s3)cc2)c1	18.9%[46.1 µM]	.	.	?	.
COc1ccc(C2/C=C\CN(CC(C)C)C(C)C(=O)N2Cc2ccc(F)cc2)cc1 (stereo not given)	.	142.3*	31.2*	.	.
CCN(CC)C(=O)C1=C(C)N(CCCOC)C(=O)C(CC(=O)NCCc2ccccn2)C1 (stereo not given)	.	.	.	.	30.1%
COCc1c(C(=O)N/N=C(/C)c2cccs2)nnn1-c1nonc1N	16.2%[46.1 µM]	3.8	-0.8	.	-8.5%
CCc1ccc(/C=C2/SC(=S)N(CCC(=O)NCCCN3CCOCC3)C2=O)cc1	-24.3%[46.1 µM]	90.6*	48.2*	15.0%[46.1 µM]	-9.8%
COc1ccc(CCNC(=O)c2cccc(NS(=O)(=O)c3ccccc3F)c2)cc1OC	-15.7%	-4.7	-4.0	8.1%	-16.3%
CC(C)n1c(SCC(=O)c2ccc(F)cc2)nc2c(sc3ccccc32)c1=O	.	.	.	26.9%[46.1 µM]	.
CCc1nnc(NC(=O)c2cc(=O)c3cc(C)c(C)cc3o2)s1	-2.9%[46.1 µM]	.	.	-15.2%[46.1 µM]	.
O=C(CSc1ccc2c(c1)OCCO2)Nc1ccc(Br)cn1	22.4%	-5.4	8.6	-0.2%	1.4%
O=C(CSc1ncn[nH]1)c1ccc2c(c1)OCO2	?	29.6	13.7*	13.6%	-2.1%
O=C(COC(=O)c1ccccc1Br)Nc1ccc(F)cc1	.	98.3*	35.7*	.	-3.0%
CC(C)(C)c1ccc(O)c(/C=N\O)c1	10.2%	52.6*	18.4*	-6.7%	98.0%
CCN(CC)S(=O)(=O)c1ccc2c(c1)nc(SCC(N)=O)n2-c1ccc(OC)cc1	-10.4%	-9.0	-0.3	12.6µM*	0.7%
O=C(Nc1ccccc1)OCc1cc(-c2ccccc2Cl)on1	?	69.5*	39.5*	-24.3%	21.9%
SMILES	Marburg entry inh	Shiga inhibitor	CHX counter	LASV entry inh	AMA1 RON2 block
Cc1ccc(S(=O)(=O)c2cn(CC(=O)Nc3ccc4c(c3)OCO4)c3ccccc3c2=O)cc1C	-0.4%[46.1 µM]	.	.	-3.6%[46.1 µM]	.
O=C(NCCCn1ccnc1)c1cc(-c2ccc(Br)cc2)on1	.	58.8	28.5*	.	-3.0%
CC1=C(C(=O)N2CCCCCC2)CC(CC(=O)NCc2cccc3ccccc23)C(=O)N1CCC1=CCCCC1 (stereo not given)	.	.	.	.	-11.4%
COc1ccc(NS(=O)(=O)c2cc(S(C)(=O)=O)ccc2C)cc1	2.1%	15.3	4.6	4.6%	-3.2%[2.32 µM]
Cc1nc2ccccc2c(=O)n1/N=C/c1ccccc1O	?	87.5*	37.0*	?	106.0%
O=C(NNC(=O)c1cccc2ccccc12)c1ccc(F)cc1	?	.	.	18.6%	33.0%
COc1ccc(/C(=N/Nc2ncnc3ccccc23)C(=O)O)cc1	-13.9%[46.1 µM]	89.0*	47.3*	?	52.1%

Screening data (PubChem BioAssay)
